Reference: PubChem BioAssay (NCI)
Compounds without any hit were thinned out: in the full panel of roughly 79,000, 15% have a hit. Unmarked numbers belong to inactive results. The source made the active and inactive calls. Rule as the data show it: active = growth inhibition above about 70%; inactive = the rest.

Experiments:
[1] = NCI Yeast Anticancer Drug Screen. Data for the rad52 strain (AID 147);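 also: 0% = growth of vehicle-treated control cultures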; details: S. cerevisiae rad52 mutant growth inhibition, stronger effect = higher value
Method in brief: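 Read-out: growth inhibition versus vehicle-treated controls. Cells were a DNA repair-deficient yeast strain treated with compounds.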

[2] = NCI Yeast Anticancer Drug Screen. Data for the rad50EPP+ strain (AID 151);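 also: 0% = growth of vehicle-treated control cultures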; details: S. cerevisiae rad50 mutant strain, stronger effect = higher value
Method in brief: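 Growth inhibition read against vehicle controls in rad50EPP+ yeast, a strain altered in DNA damage repair, after compound exposure.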

[3] = NCI Yeast Anticancer Drug Screen. Data for the mgt1 strain (AID 153); details: S. cerevisiae mgt1 mutant growth inhibition, stronger effect = higher value
Method in brief: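 mgt1 yeast grown with test compound; read-out is growth inhibition versus vehicle-treated cultures.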

[4] = NCI Yeast Anticancer Drug Screen. Data for the rad50 strain (AID 155);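 also: 0% = growth of vehicle-only cultures of the same strain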; details: S. cerevisiae rad50 strain growth inhibition, stronger effect = higher value
Method in brief: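 Genetically altered yeast (DNA repair pathway); compound treatment; growth inhibition vs vehicle ctrl.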

[5] = NCI Yeast Anticancer Drug Screen. Data for the mec2-1 strain (AID 157); details: S. cerevisiae mec2-1 strain, stronger effect = higher value
Method in brief: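 Yeast mec2-1 mutant treated with compound. Readout: growth inhibition vs vehicle controls.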

[6] = NCI Yeast Anticancer Drug Screen. Data for the rad14 strain (AID 159);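 also: 0% = growth of vehicle-treated control cultures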; details: S. cerevisiae rad14 strain growth inhibition, stronger effect = higher value
Method in brief: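 Test compounds were applied to a repair-deficient yeast strain. Its growth was then compared with that of cultures given vehicle alone, and inhibition was expressed relative to those controls.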

[7] = NCI Yeast Anticancer Drug Screen. Data for the CLN2oe strain (AID 163);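 also: 0% = growth of vehicle-only control cultures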; details: S. cerevisiae CLN2oe strain, stronger effect = higher value
Method in brief: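 Read-out: yeast growth inhibition, expressed relative to vehicle-only controls. The strain bears an engineered cell-cycle alteration.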

[8] = NCI Yeast Anticancer Drug Screen. Data for the cln2 rad14 strain (AID 165);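 also: 0% = growth equal to vehicle treated cultures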; details: S. cerevisiae cln2 rad14 strain, stronger effect = higher value
Method in brief: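 cln2 rad14 yeast strain; compound exposure; growth inhibition read vs vehicle controls.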

[9] = NCI Yeast Anticancer Drug Screen. Data for the bub3 strain (AID 167); details: S. cerevisiae bub3 mutant strain, stronger effect = higher value
Method in brief: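 Yeast carrying a defined mutation is treated with each compound, and growth is compared with that of vehicle-exposed cells to give inhibition.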

[10] = NCI Yeast Anticancer Drug Screen. Data for the mlh1 strain (AID 171);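 also: 0% = growth of vehicle-treated control cultures of the same strain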; details: S. cerevisiae mlh1 strain growth inhibition, stronger effect = higher value
Method in brief: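 Read-out: growth inhibition versus vehicle controls. Strain: engineered yeast with a defined DNA repair or cell cycle defect, compound-treated.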

[11] = NCI Yeast Anticancer Drug Screen. Data for the sgs1 strain (AID 173);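 also: 0% = growth of vehicle-only control cultures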; details: S. cerevisiae sgs1 mutant, stronger effect = higher value
Method in brief: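 Read-out: yeast growth inhibition relative to vehicle controls, following compound exposure of a strain with a defined DNA repair/cell cycle alteration.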

[12] = at 5.0 µM (retest, dose inferred, filed as 0.5)
[13] = at 50.0 µM (retest, dose inferred, filed as 5.0)

SMILES: Oc1cccc2cc(Cl)cnc12
- growth inhibition ([1]; at 1.2 µM): -5%
- growth inhibition ([1]; at 3.7 µM): 5%
- growth inhibition ([1]; at 11.0 µM): 49%
- growth inhibition ([1]; at 33.0 µM): 96% (active)
- growth inhibition ([1]; at 100.0 µM): 97% (active)
- growth inhibition ([2]; at 1.2 µM): -11%
- growth inhibition ([2]; at 3.7 µM): -2%
- growth inhibition ([2]; at 11.0 µM): 94% (active)
- growth inhibition ([2]; at 33.0 µM): 98% (active)
- growth inhibition ([2]; at 100.0 µM): 97% (active)
- growth inhibition ([3]; at 1.2 µM): -18%
- growth inhibition ([3]; at 3.7 µM): -22%
- growth inhibition ([3]; at 11.0 µM): 3%
- growth inhibition ([3]; at 33.0 µM): 97% (active)
- growth inhibition ([3]; at 100.0 µM): 98% (active)
- growth inhibition ([4]; at 1.2 µM): -29%
- growth inhibition ([4]; at 3.7 µM): -13%
- growth inhibition [4, 12]: 37%
- growth inhibition ([4]; at 11.0 µM): 37%
- growth inhibition ([4]; at 33.0 µM): 96% (active)
- growth inhibition [4, 13]: 65%
- growth inhibition ([4]; at 50.0 µM): 90.7% (active)
- growth inhibition ([4]; at 100.0 µM): 97% (active)
- growth inhibition ([5]; at 1.2 µM): -56%
- growth inhibition ([5]; at 3.7 µM): -56%
- growth inhibition [5, 12]: 38%
- growth inhibition ([5]; at 11.0 µM): 6%
- growth inhibition ([5]; at 33.0 µM): 97% (active)
- growth inhibition [5, 13]: 69%
- growth inhibition ([5]; at 50.0 µM): 92.8% (active)
- growth inhibition ([5]; at 100.0 µM): 98% (active)
- growth inhibition ([6]; at 1.2 µM): -27%
- growth inhibition ([6]; at 3.7 µM): -13%
- growth inhibition ([6]; at 11.0 µM): 28%
- growth inhibition ([6]; at 33.0 µM): 97% (active)
- growth inhibition ([6]; at 100.0 µM): 98% (active)
- growth inhibition ([7]; at 1.2 µM): 5%
- growth inhibition ([7]; at 3.7 µM): 8%
- growth inhibition ([7]; at 11.0 µM): 45%
- growth inhibition ([7]; at 33.0 µM): 95% (active)
- growth inhibition ([7]; at 100.0 µM): 94% (active)
- growth inhibition [8, 12]: 49%
- growth inhibition [8, 13]: 98% (active)
- growth inhibition ([8]; at 50.0 µM): 88.7% (active)
- growth inhibition ([9]; at 1.2 µM): -21%
- growth inhibition ([9]; at 3.7 µM): -8%
- growth inhibition [9, 12]: 55%
- growth inhibition ([9]; at 11.0 µM): 20%
- growth inhibition ([9]; at 33.0 µM): 96% (active)
- growth inhibition [9, 13]: 99% (active)
- growth inhibition ([9]; at 50.0 µM): 91.8% (active)
- growth inhibition ([9]; at 100.0 µM): 97% (active)
- growth inhibition ([10]; at 1.2 µM): -22%
- growth inhibition ([10]; at 3.7 µM): -42%
- growth inhibition ([10]; at 11.0 µM): 3%
- growth inhibition ([10]; at 33.0 µM): 96% (active)
- growth inhibition ([10]; at 100.0 µM): 97% (active)
- growth inhibition ([11]; at 1.2 µM): -47%
- growth inhibition ([11]; at 3.7 µM): -43%
- growth inhibition ([11]; at 11.0 µM): 46%
